Results published in PubChem BioAssay (EPA / NIEHS).
“And” between values parts separate entries of the source, which are not always exact repeats. Equal entries are not always repeated. Where a structure was tested more than once in an assay, its records may differ in their call. The source made the active and inactive calls. How the source made its calls: active means hit-call score of the fitted dose curve at least 0.9, where 1 is the maximum; inactive means score below 0.9.

Experiment: ATG_DR4_LXR_CIS: Attagene CIS-FACTORIAL HepG2 Assay for human Liver X Receptor (LXR), DR4 submotif (AID 2282929)
Conditions: HepG2 Attagene DR4 cis-reporter, mRNA transcription; actives raise or lower the signal
Description: ATG_CIS is a cell-based, multiplexed-readout assay that uses HepG2, a human liver cell line, with measurements taken at 24 hours after chemical dosing in a 24-well plate.ATG_DR4_LXR_CIS is one of 52 assay component(s) measured or calculated from the ATG_CIS assay. It is designed to make measurements of mRNA induction, a form of inducible reporter, as detected with fluorescence intensity signals by Reverse transcription polymerase chain reaction (RT-PCR) and Capillary electrophoresis technology.Data from the assay component ATG_DR4_LXR_CIS was analyzed into 1 assay endpoint. This assay endpoint, ATG_DR4_LXR_CIS, was analyzed with bidirectional fitting relative to DMSO as the negative control and baseline of activity. Using a type of inducible reporter, measures of mRNA for gain or loss-of-signal activity can be used to understand the reporter gene at the transcription factor-level as they relate to the gene NR1H2 and NR1H3. Furthermore, this assay endpoint can be referred to as a primary readout, because this assay has produced multiple assay endpoints where this one serves a reporter gene function. To generalize the intended target to other relatable targets, this assay endpoint is annotated to the nuclear receptor intended target family, where the subfamily is non-steroidal.
Human liver HepG2 cells are transiently transfected with multiple reporter transcription units (MRTUs) in 6-well plates using FuGene 6 reagent (Roche; 3 ml FuGene/1 mg DNA). The MRTU constructs are regulated by a cis-regulating element (promoter). […] A major difference between the CIS and TRANS system is that in CIS activities of endogenous TFs are measured, whereas the TRANS assay evaluates changes in activities of exogenous, chimeric NR-Gal4 proteins. […] At the end of 24 hour incubation, total RNA was isolated using TriZol reagent (Invitrogen). The isolated RNA is then reverse-transcribed using oligo(dT) primer and Mo-MLV reverse transcriptase (Invitrogen) with DNAse I (Ambion) treatment for 30 min. The one-tenth of the produced cDNA was amplified by PCR using Taq DNA polymerase (Invitrogen) and two reporter sequence-specific primers. The PCR products were fluorescently labeled by primer extension with 6-arboxyfluorescein (6-FAM) 5'-labeled reporter sequence-specific primer (2 min at 95 C, 20 s at 68 C and 10 min at 72 C) and these products were digested with 5U of HpaI (New England Biolabs) for 2h at 37 C. The fragments were purified using Qiaquick PCR columns (Qiagen), analyzed on an ABI 3130xL genetic analyzer (Applied Biosystems) with peak positions identified by using a set of X-rhodamine (ROX)-labeled MapMarker1000 molecular weight standards (BioVentures). The raw capillary electrophoresis data was processed using Attagraph software (Attagene).

Q: With `CCC(C)(C)C1CCC(=O)CC1` as the compound, how does the outcome read?
A: inactive

Q: Which outcome does the source give for `Cc1ccc(C(C)(C)O)cc1` here?
A: inactive

Q: With `CC(CCO)CC(C)(C)C` (stereo not given) as the compound, how does the outcome read?
A: inactive

Q: With `CCCCCCCCCCO[C@@H]1O[C@H](CO)[C@@H](O)[C@H](O)[C@H]1O` as the compound, how does the AC50 read?
A: 125 µM (active)

Q: Which outcome does the source give for `CC1=CCC(C(C)C)=CC1` here?
A: inactive

Q: Which outcome does the source give for `CC(O)CNCC(C)O` (stereo not given) here?
A: inactive

Q: Which outcome does the source give for `C1=COCCC1` here?
A: inactive

Q: With `CC(=N[Si](C)(C)C)O[Si](C)(C)C` as the compound, how does the outcome read?
A: inactive

Q: With `CC(=O)CCC=C(C)CCC=C(C)C` as the compound, how does the outcome read?
A: inactive

Q: Which results are given for `C#C[C@]1(O)CC[C@H]2[C@@H]3CCc4cc(O)ccc4[C@H]3CC[C@@]21C`?
A: AC50: 100 µM (active) and 34 µM (active); outcome: inactive

Q: Which outcome does the source give for `C=CCOCC(O)CO` (stereo not given) here?
A: inactive

Q: For `CCCCCCOc1ccc(O)cc1`, which AC50 is on record?
A: 44.1 µM (active)

Q: Which outcome does the source give for `CC/C(=C(\c1ccccc1)c1ccc(OCCN(C)C)cc1)c1ccccc1` here?
A: inactive

Q: With `CCCCCCCCCCOC(=O)c1ccccc1C(=O)OCCCCCCCC` as the compound, how does the outcome read?
A: inactive

Q: For `CCC(C)(CCCC(C)C)OC(C)=O` (stereo not given), which outcome is on record?
A: inactive

Q: With `CCO[Si](CC)(OCC)OCC` as the compound, how does the AC50 read?
A: 155 µM (active)

Q: With `CC(=O)c1ccc(O)cc1` as the compound, how does the outcome read?
A: inactive

Q: For `NC(=O)c1c(Cl)cccc1Cl`, which outcome is on record?
A: inactive

Q: With `CC(C)=CCCC(C)=CC(=O)O` as the compound, how does the outcome read?
A: inactive

Q: With `CC(=O)OC/C=C(C)/C=C/C=C(C)/C=C/C1=C(C)CCCC1(C)C` as the compound, how does the outcome read?
A: inactive

Q: For `CCCCC1CCCCC(=O)O1` (stereo not given), which outcome is on record?
A: inactive

Q: Which outcome does the source give for `CC(=O)CC(=O)N(C)C` here?
A: inactive

Q: With `CN1CCc2cccc3c2[C@H]1Cc1ccc(O)c(O)c1-3` as the compound, how does the AC50 read?
A: 18.8 µM (active)

Q: For `CC(=O)c1cccnc1`, which outcome is on record?
A: inactive

Q: For `O=C(O)c1cc2ccccc2cc1O`, which outcome is on record?
A: inactive

Q: For `CC12CCC(C1)C(C)(C)C2O` (stereo not given), which outcome is on record?
A: inactive

Q: For `OCCCO`, which outcome is on record?
A: inactive

Q: For `C=CCOC(=O)/C=C\C(=O)OCC=C`, which AC50 is on record?
A: 27.9 µM (active)

Q: Which outcome does the source give for `CCCCCC#CC(=O)OC` here?
A: inactive

Q: Which AC50 does the source give for `C=C1CC/C=C(\C)CC[C@@H]2[C@@H]1CC2(C)C` here?
A: 61.3 µM (active)

Q: With `Cc1cc(O)c2c(c1)C(=O)c1cc(O)cc(O)c1C2=O` as the compound, how does the AC50 read?
A: 44.8 µM (active)

Q: For `Brc1cc(Br)cc(Br)c1`, which outcome is on record?
A: inactive

Q: For `CC(O)COCC(C)O` (stereo not given), which outcome is on record?
A: inactive

Q: For `N#CCCNCCC#N`, which outcome is on record?
A: inactive

Q: Which outcome does the source give for `Cc1cccc(O)c1` here?
A: inactive

Q: For `C=C(C)C(=O)OCCN(C)C`, which outcome is on record?
A: inactive

Q: Which outcome does the source give for `S=c1[nH][nH]c(=S)s1` here?
A: inactive

Q: With `O=c1cc[nH]cc1` as the compound, how does the outcome read?
A: inactive

Q: For `CCCO`, which outcome is on record?
A: inactive
